IL1B secr inh: inhibitors of inflammasome signaling (IL-1 beta secretion); THP-1 LPS/ATP IL-1B secretion, AlphaLISA, 16 h; active compounds read low; activity change, % at 57.5 µM; hit rate 4.7% among 360,000; AID 743279; in the data active means activity change below about -50%; inconclusive means mostly about -30% to -49%
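Secreted IL-1B measured by AlphaLISA bead assay after 16 h compound exposure of THP-1 cells; compounds (final up to 57.5 uM) added 1 h before LPS (250 ng/mL) and ATP (1.25 mM) stimulation; lower signal means less secretion.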
TDP1 inh: inhibitors of human tyrosyl-DNA phosphodiesterase TDP1; hit rate 0.28% among 350,000; Potency, µM (highest dose often 130 µM), usual class: inhibitors; Q9NUW8; AID 485290; recombinant TDP1, AlphaScreen DNA substrate cleavage; further: nearly all actives have a fitted effect of over 40% in size
Target sequence (Q9NUW8 whole entry, looked up): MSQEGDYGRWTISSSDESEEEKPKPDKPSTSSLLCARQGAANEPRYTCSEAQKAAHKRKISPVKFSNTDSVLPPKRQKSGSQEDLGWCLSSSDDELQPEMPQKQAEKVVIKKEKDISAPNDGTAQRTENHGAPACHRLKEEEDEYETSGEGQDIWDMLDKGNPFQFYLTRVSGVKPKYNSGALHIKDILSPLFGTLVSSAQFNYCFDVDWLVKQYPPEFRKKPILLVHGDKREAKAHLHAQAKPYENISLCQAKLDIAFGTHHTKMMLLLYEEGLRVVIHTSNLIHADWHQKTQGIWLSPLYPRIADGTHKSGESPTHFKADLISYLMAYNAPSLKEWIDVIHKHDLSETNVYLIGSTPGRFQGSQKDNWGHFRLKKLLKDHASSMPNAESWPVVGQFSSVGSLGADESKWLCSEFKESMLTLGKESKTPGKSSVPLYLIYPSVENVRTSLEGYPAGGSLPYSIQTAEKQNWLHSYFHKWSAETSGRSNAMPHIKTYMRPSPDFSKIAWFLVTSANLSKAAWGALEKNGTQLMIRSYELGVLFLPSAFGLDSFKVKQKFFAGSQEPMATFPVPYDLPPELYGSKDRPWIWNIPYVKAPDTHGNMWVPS
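Enzyme-compound mixtures sat 15 min at room temperature, followed by a 5 min reaction with 15 nM final substrate and 10 min with AlphaScreen beads. Recombinant human Tdp1 was used at 1 nM final.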
Six1-Eya2 blk: inhibitors of human Six1/Eya2 interaction; Q15475+O00167; AlphaScreen GST-Six1/His-Eya2 binding, biochemical; active compounds read low; activity change, % (test concentration not listed); hit rate 0.56% among 360,000; in the data active means activity change below about -65%; inconclusive means mostly about -30% to -63%
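Compounds are tested against tagged Six1 and Eya2 proteins bridged by glutathione donor and nickel acceptor beads; after a one-hour incubation at 37 °C without light, AlphaScreen emission is recorded.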
DT40 TDP1 no CPT: qHTS for Inhibitors of human tyrosyl-DNA phosphodiesterase 1 (TDP1): qHTS in cells in absence of CPT | DT40 Tdp1-/- hTDP1 cells, no CPT, ATP luminescence, 48 h | Potency, µM (series often up to 46.2 µM), usual class: inhibitors | hit rate 15% among 420,000; further: nearly all actives have a fitted effect of over 55% in size
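Chicken DT40 Tdp1-/- cells complemented with human TDP1, screened without camptothecin (DMSO vehicle only), 400 cells/well. Compounds pin-transferred, cells incubated at 37 °C for at least 48 hr. Growth read as ATP-dependent luminescence (CellTiter-Glo, 30 min at RT).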
DT40 TDP1 CPT: DT40-hTDP1 cell growth loss with CPT. chicken DT40 Tdp1-/-;hTDP1 cells + 20 nM CPT, ATP luminescence, 48 h. Potency, µM (highest dose often 46.2 µM), most hits filed as inhibitors. hit rate 12% among 420,000. AID 686979; further: nearly all actives have a fitted effect of over 55% in size
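Cell growth measured by CellTiter-Glo luminescence after a minimum 48 h, 37 C compound exposure with 20 nM CPT in Tdp1-knockout DT40 cells stably expressing hTDP1, seeded 400/well; qHTS titration format.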
CtBP-E1A blk: CtBP/E1A binding inhibition; AlphaScreen GST-E1A/His-CtBP binding, 1536-well; active compounds read low; activity change, % (no concentration beside the values); hit rate 0.49% among 340,000; in the data active means activity change below about -65%; inconclusive means mostly about -30% to -63%
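GST-E1A and His-tagged CtBP (125 nM each as 5X stock) were preincubated with pin-transferred compound for 2 h at 37 °C in the dark, then glutathione donor and nickel acceptor beads were added for 1 h before AlphaScreen reading.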
Large screens that a line does not name were inactive. Most compounds without a hit are left out; they make up all but 18% or so of the library. Unless noted, the call rests on the fitted dose curve; in most records, active means well fitted curve in the direction sought with a large enough effect; inconclusive means small, poorly fitted or top-dose-only effect, or another doubt; inactive means no such curve, though single readings can be large; an effect the other way counts as inactive or inconclusive.

COc1ccc2c(c1)CCC/C2=N\NC(=O)c1ccoc1C	none
OC(c1ccc2c(c1)CN(Cc1ccc3nsnc3c1)CCO2)C1CCCCC1 (stereo not given)	none (no result: IL1B secr inh, TDP1 inh, Six1-Eya2 blk, CtBP-E1A blk)
Cn1c(SCC(=O)N2c3ccccc3Sc3ccc(Cl)cc32)nnc1-c1ccco1	DT40 TDP1 no CPT inconclusive, DT40 TDP1 CPT 21µM
Cc1nn(-c2ccccc2)nc1C(=O)c1c(C)[nH]n(-c2ccccc2)c1=O	DT40 TDP1 no CPT 3.7µM, DT40 TDP1 CPT 5.2µM
C=CCn1c(CCc2ccccc2)nnc1SCC(=O)OC	none
COC(=O)Cc1nnc(NC(=O)c2ccccc2)s1	none
O=C(CN1CCN(c2ccccc2)CC1)Nc1ccncc1	DT40 TDP1 no CPT 18µM, DT40 TDP1 CPT inconclusive (no result: TDP1 inh, CtBP-E1A blk)
CCOc1ccc(Cl)cc1-c1cc(C(=O)Nc2cc(OC)ccc2OC)[nH]n1	DT40 TDP1 no CPT 23µM, DT40 TDP1 CPT inconclusive (no result: TDP1 inh)
CCC(CC)c1nnc(NC(=O)CCS(=O)(=O)Cc2ccccc2)s1	DT40 TDP1 no CPT 15µM, DT40 TDP1 CPT inconclusive
CCN(CC)c1ccc(/C=N/NC(=O)Cc2cccs2)c(O)c1	Six1-Eya2 blk inconclusive, DT40 TDP1 no CPT 5.17µM, DT40 TDP1 CPT 4.61µM, CtBP-E1A blk inconclusive
CSc1ccc(/C=C(/NC(=O)c2ccco2)C(=O)N2CCOCC2)cc1	none
CCOC(=O)c1c(C)[nH]c(C)c1S(=O)(=O)N1CCC(C(=O)N2CCN(c3ccccc3)CC2)CC1	none (no result: IL1B secr inh, Six1-Eya2 blk, CtBP-E1A blk)
C#CCn1c2ccccc2c(=O)n1C(C)CBr (stereo not given)	none (no result: TDP1 inh)
Cc1ccc(NC(=S)N(Cc2cccs2)Cc2cc3cc(C)ccc3[nH]c2=O)cc1	DT40 TDP1 no CPT inconclusive, DT40 TDP1 CPT inconclusive
C=CCn1c(=N)n(CC(=O)c2ccc(Br)s2)c2ccccc21	IL1B secr inh -74, DT40 TDP1 no CPT 18µM, DT40 TDP1 CPT inconclusive
CC[C@H](C)Cc1cn([C@@H](CCCCN)C(=O)NCCCCCCCCCCC(=O)N2CCNCC2)nn1	none (no result: CtBP-E1A blk)
CCN1CCc2c(sc(NC(=O)c3ccc(S(=O)(=O)N4CCOCC4)cc3)c2C(=O)OC)C1	DT40 TDP1 no CPT inconclusive, DT40 TDP1 CPT 8.2µM
O=C(c1cccc(F)c1)N1CCN(C(=O)c2cc(-c3ccc(Cl)cc3Cl)on2)CC1	DT40 TDP1 no CPT 18.4µM, DT40 TDP1 CPT inconclusive (no result: IL1B secr inh)
Cc1cnc(NC(=O)c2cc(-c3ccccc3)nn2-c2ccccc2)s1	none (no result: TDP1 inh)
CC(C)OCCCNC(=O)c1ccc(NC(=O)C2=CSCCO2)cc1	none
COC1=C(c2ccccc2)C(=O)c2ccccc2C1=O	IL1B secr inh -168.8, Six1-Eya2 blk inconclusive, DT40 TDP1 no CPT 16.4µM, DT40 TDP1 CPT 23.1µM, CtBP-E1A blk inconclusive
COc1cc2nc(Cl)nc(N3CCCCC3)c2cc1OC	IL1B secr inh -61, DT40 TDP1 no CPT 26µM
CCCn1c(CN2CCN(C(=O)OCC)CC2)nc2cc(NC(=O)C(C)C)ccc21	DT40 TDP1 no CPT 11.6µM, DT40 TDP1 CPT 20.6µM (no result: TDP1 inh)
c1cc(CN2CCCCC2)cc(OCCCNc2nc3ccccc3s2)c1	DT40 TDP1 no CPT 11.6µM, DT40 TDP1 CPT 18.4µM
